From PubChem BioAssay (NCI)
The panel holds about 83,000 compounds, 20% with a hit somewhere; the sample as a whole holds those more often.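 Compound tested at a single concentration for 48 hours in 96-well plates; a percent growth value below 10 was scored as active.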 Values without a mark were called inactive. Active and inactive are the calls of the source.

Key:
Assay in all cases: NCI-60 one-dose screen, 48 h (100 = growth as untreated, 0 = no growth, -100 = all killed)
Conditions in all cases: 10 µM unless noted
EKVX NSCLC = system: EKVX NSCLC
SN12C renal = system: SN12C renal
UO-31 renal = system: UO-31 renal
TK-10 renal = system: TK-10 renal
ACHN renal = system: ACHN renal
CAKI-1 renal = system: CAKI-1 renal
A498 renal = system: A498 renal
CCRF-CEM leukemia = system: CCRF-CEM leukemia
MOLT-4 leukemia = system: MOLT-4 leukemia
SR leukemia = system: SR leukemia
RPMI-8226 leukemia = system: RPMI-8226 leukemia
OVCAR-8 ovarian = system: OVCAR-8 ovarian
OVCAR-5 ovarian = system: OVCAR-5 ovarian
OVCAR-4 ovarian = system: OVCAR-4 ovarian
SK-OV-3 ovarian = system: SK-OV-3 ovarian
IGROV1 ovarian = system: IGROV1 ovarian
OVCAR-3 ovarian = system: OVCAR-3 ovarian
HS 578T breast = system: HS 578T breast
NCI/ADR-RES ovarian = system: NCI/ADR-RES ovarian
T-47D breast = system: T-47D breast

Structure (SMILES) | growth (EKVX NSCLC) | growth (SN12C renal) | growth (UO-31 renal) | growth (TK-10 renal) | growth (ACHN renal) | growth (CAKI-1 renal) | growth (A498 renal) | growth (CCRF-CEM leukemia) | growth (MOLT-4 leukemia) | growth (SR leukemia) | growth (RPMI-8226 leukemia) | growth (OVCAR-8 ovarian) | growth (OVCAR-5 ovarian) | growth (OVCAR-4 ovarian) | growth (SK-OV-3 ovarian) | growth (IGROV1 ovarian) | growth (OVCAR-3 ovarian) | growth (HS 578T breast) | growth (NCI/ADR-RES ovarian) | growth (T-47D breast)
Cc1ccccc1-c1cc(Cc2ccccc2O)c(=O)[nH]n1 | 67% | 97.4% | 71.1% | 130% | 94.9% | 88.8% | 110% | -49.5% (active) | 86.7% | 92.5% | 78.6% | 91.8% | 118% | 106% | 253% | 86.6% | 100% | 104% | 111% | 200%
CN1CCN(Cc2ccc(NC(=O)c3[nH]ncc3Nc3ccnc4ccnn34)cc2)CC1 | 100% | 35.1% | 71.1% | 103% | 66.4% | 75.4% | 74.4% | 54.6% | 45.5% | 16% | 111% | 61.8% | 94% | 62.1% | 29.1% | 58.3% | 53.7% | 63% | 107% | 63.2%
N#Cc1ccc(NC(=O)Nc2ccc(Oc3ccc(NC(=O)Nc4ccc(C#N)cc4)cc3)cc2)cc1 | 34.1% | 39% | -25.7% (active) | 37.9% | 23.1% | 33% | 41.1% | -13.7% (active) | -58% (active) | 3.43% (active) | -56.2% (active) | 31% | 47.4% | 33.8% | 58.7% | -21.5% (active) | 11.1% | 38.9% | 48.9% | 2.9% (active)
COc1cc(C2NC(c3ccc(Cl)cc3)C(C)/C(=N/NC(N)=S)C2C)cc(OC)c1OC (stereo not given) | 107% | 94.7% | 76.7% | 103% | 93.2% | 51.1% | 129% | 89.8% | 70.7% | 98.6% | 74.2% | 87.3% | 98% | 87% | 101% | 89.7% | 98.6% | 98.1% | 94.1% | 82.7%
CCN(CC)CCOc1ccccc1-n1c(C)ccc1-c1ccccc1 | 83.8% | 91.7% | 55.2% | 85.2% | 105% | 85.1% | 65.1% | 28.1% | -35.2% (active) | -29.4% (active) | 63.2% | 97.5% | 101% | 106% | 99.5% | 71.4% | 78.9% | 82.5% | 85.4% | 91.9%
Nc1nc(Cl)c2[nH]cnc2n1 | 99.5% | 92.4% | 93.5% | 103% | 96.4% | 89.4% | 95.1% | 115% | 114% | 95.6% | 107% | 109% | 93.5% | 101% | 93.2% |  | 125% | 117% | 51% | 103%
CCN(CC)CCOc1ccc(C2=C(c3ccccc3)CCc3cc(OC)ccc32)cc1 | 54.4% | 52.3% | -76.7% (active) | -21.1% (active) | 50.5% | -26.1% (active) | -4.36% (active) | -37.8% (active) | -49.7% (active) | -42.1% (active) | -64.7% (active) | 46.6% | 22.2% | 52.3% | 68.9% |  | 12.7% | -6.19% (active) | -26.1% (active) | 25%
Cn1[nH]cc(/C=N/C(N)=O)c1=O | 123% | 108% | 106% | 109% | 109% | 109% | 104% | 94.8% | 105% | 103% | 105% | 105% | 102% | 106% | 110% | 124% |  | 109% | 108% | 104%
CO[C@H]1/C=C/O[C@@]2(C)Oc3c(C)c(O)c4c(O)c(c(/C=N/N5C(C)CN(Cc6ccccc6)CC5C)c(O)c4c3C2=O)NC(=O)/C(C)=C\C=C\[C@H](C)[C@H](O)[C@@H](C)[C@@H](O)[C@@H](C)[C@H](OC(C)=O)[C@@H]1C (stereo not given in full) | 64.7% | 87% | 34.1% | 69.1% | 70.1% | 117% | 96.1% | 285% | 217% | 212% | 83.5% | 75.6% | 99.1% | 89.8% | 116% |  |  | 84.6% | -20.3% (active) | 81.4%
S=C(Nc1ccc(C2=NCCN2)cc1)Nc1ccc(C2=NCCN2)cc1 | 91.9% | 98.9% | 83.4% | 100% | 99.2% | 93.9% | 101% | 104% | 93.6% | 90.4% | 94.4% | 96.2% | 97.7% |  | 108% | 108% | 110% | 110% | 93.2% | 83.2%
N#CCCCCCn1c2ccccc2c2c3c(c4c5ccccc5[nH]c4c21)C(=O)N(O)C3=O | 46% | 6.13% (active) | -44.9% (active) | 22% | -81.6% (active) | -59.9% (active) | -76.3% (active) | -1.67% (active) | -21.3% (active) | -9.51% (active) | -18.3% (active) | 7.06% (active) | -18.3% (active) | 19.5% | 41.3% | -1.36% (active) |  | 19.8% | 67.9% | 14.2%
Nc1nc2ncc(CCNc3ccc(C(=O)NC(CCC(=O)O)C(=O)O)cc3)nc2c(=O)[nH]1 (stereo not given) | 119% | 108% | 70.7% | 107% | 103% | 114% | 95.8% | 77.1% | 145% | 133% | 112% | 108% | 90.1% | 104% | 110% |  |  | 101% | -2.15% (active) | 115%
O=c1[nH]c(=O)n(C2CC(O)C(CO)O2)cc1C(F)(F)F (stereo not given) | 86.6% | 28.6% | 23.5% | 64.8% | 24.6% | 66.2% | 42.3% | -30.2% (active) | 31.8% | -24.8% (active) | -23% (active) | 48.5% | 54.5% | 78.1% | 74.3% |  | 69.7% | 70.8% | -56.9% (active) | 52.8%
